{"source": "the OligoGym collection", "data": [{"target": "AIG1", "experiment": "pooled miR-30 sensor sort-seq; sequence = guide strand", "conditions": "shRNA", "values": [{"sequence": "TAAATGATCCAGAACACTGCTA", "sensor-assay potency score (higher = more potent)": 0.31}, {"sequence": "TTAAGATGGTTGTAGACCCAAA", "sensor-assay potency score (higher = more potent)": -0.997}, {"sequence": "TAGTTACACAGGATAGAGCAGT", "sensor-assay potency score (higher = more potent)": -0.722}, {"sequence": "AATTCTTTAACACACAGTGAGG", "sensor-assay potency score (higher = more potent)": -1.45}, {"sequence": "TAATATAAAGGGCAGAACCGTC", "sensor-assay potency score (higher = more potent)": -1.19}]}, {"target": "AK1", "experiment": "pooled miR-30 sensor sort-seq; sequence = guide strand", "conditions": "shRNA", "values": [{"sequence": "TCGCTCAAACTCTTCTCCTTGC", "sensor-assay potency score (higher = more potent)": -0.418}, {"sequence": "TGATGGTCTCCTCATTGTCGTC", "sensor-assay potency score (higher = more potent)": -1.72}, {"sequence": "TACAGCAGCAGTGTGGGCTGTC", "sensor-assay potency score (higher = more potent)": 0.332}, {"sequence": "TGTCTCCAGTGGAACCAGCTGC", "sensor-assay potency score (higher = more potent)": -0.761}, {"sequence": "ATTGTCGTCCACACGCCCGCTG", "sensor-assay potency score (higher = more potent)": -0.347}, {"sequence": "TCATTGTCGTCCACACGCCCGC", "sensor-assay potency score (higher = more potent)": -0.841}, {"sequence": "TTGACCTTGCGCACAATGCCAC", "sensor-assay potency score (higher = more potent)": -0.47}, {"sequence": "TTTGATGGTCTCCTCATTGTCG", "sensor-assay potency score (higher = more potent)": -0.362}, {"sequence": "TTTCCGACAGCTTCTTGCCCCT", "sensor-assay potency score (higher = more potent)": -0.367}, {"sequence": "TTGTCGTCCACACGCCCGCTGG", "sensor-assay potency score (higher = more potent)": -1.2}, {"sequence": "TTGATGGTCTCCTCATTGTCGT", "sensor-assay potency score (higher = more potent)": -0.675}, {"sequence": "TTTGGAAGTATTGACTTTGGCC", "sensor-assay potency score (higher = more potent)": -0.356}, {"sequence": "TGCACGATCTTCTCACACTGGG", "sensor-assay potency score (higher = more potent)": -0.837}, {"sequence": "TCCACATACAGCAGCAGTGTGG", "sensor-assay potency score (higher = more potent)": -1.37}, {"sequence": "TTCTCCTTGCTGCACCTCCCGC", "sensor-assay potency score (higher = more potent)": -1.57}, {"sequence": "TAATAGGTCTCCAGCCGCTTTT", "sensor-assay potency score (higher = more potent)": -1.38}, {"sequence": "TGTAATAGGTCTCCAGCCGCTT", "sensor-assay potency score (higher = more potent)": -0.437}, {"sequence": "TAGCCATCAATCAGGAAGCCTT", "sensor-assay potency score (higher = more potent)": -0.92}, {"sequence": "TCCAACACTGTCTCCAGTGGAA", "sensor-assay potency score (higher = more potent)": -1.08}, {"sequence": "TACTTCTGCACGATCTTCTCAC", "sensor-assay potency score (higher = more potent)": 0.346}, {"sequence": "TTGTAATAGGTCTCCAGCCGCT", "sensor-assay potency score (higher = more potent)": -0.883}, {"sequence": "TTGACTTTGGCCACCATGGCAT", "sensor-assay potency score (higher = more potent)": -0.482}, {"sequence": "ATGATTTCCGACAGCTTCTTGC", "sensor-assay potency score (higher = more potent)": -1.06}, {"sequence": "TGCGTCCACATACAGCAGCAGT", "sensor-assay potency score (higher = more potent)": -1.67}]}, {"target": "AKR1A1", "experiment": "pooled miR-30 sensor sort-seq; sequence = guide strand", "conditions": "shRNA", "values": [{"sequence": "TGTCACAAACAGCTCCTCCCGA", "sensor-assay potency score (higher = more potent)": -0.337}, {"sequence": "TATAGTCCCATCAGCATTCTTG", "sensor-assay potency score (higher = more potent)": -0.715}, {"sequence": "TAAAGGTGAAGTCAAACACCTT", "sensor-assay potency score (higher = more potent)": -1.29}, {"sequence": "TAAGGGCATACTTAACAGCTGC", "sensor-assay potency score (higher = more potent)": -0.729}, {"sequence": "TACCTGACCAGGCTCACTCTTC", "sensor-assay potency score (higher = more potent)": -0.753}, {"sequence": "TTGGATGTCACAAACAGCTCCT", "sensor-assay potency score (higher = more potent)": 0.145}, {"sequence": "TAGTGGGTGGAGTCGTAGCATA", "sensor-assay potency score (higher = more potent)": -1.36}, {"sequence": "TTAACAGCTGCTTTTACCTGAC", "sensor-assay potency score (higher = more potent)": -0.112}, {"sequence": "TTAGCTGCTTCATCTCTTCTGG", "sensor-assay potency score (higher = more potent)": -0.107}, {"sequence": "TTGATGTTCTGAAGGATTCGAG", "sensor-assay potency score (higher = more potent)": -0.236}]}]}
